# Data reported in PubChem BioAssay (NCI).
# About 83,000 compounds went through this panel and 20% of them were active in at least one assay; those are over-represented in the sample as a whole.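 A percent growth of 40 corresponds to 60% growth inhibition; 0 means no net growth; -100 means all cells died. Active threshold: below 10.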 Unmarked numbers belong to inactive results. Calls of active or inactive are those of the source.
# Experiments:
# Test in all cases: NCI-60 one-dose screen, 48 h (100 = growth as untreated, 0 = no growth, -100 = all killed)
# Conditions in all cases: 10 µM unless noted
# [1] = test system: SR leukemia
# [2] = test system: RPMI-8226 leukemia
# [3] = test system: OVCAR-8 ovarian
# [4] = test system: OVCAR-5 ovarian
# [5] = test system: OVCAR-4 ovarian
# [6] = test system: SK-OV-3 ovarian
# [7] = test system: IGROV1 ovarian
# [8] = test system: OVCAR-3 ovarian
# [9] = test system: HS 578T breast
# [10] = test system: NCI/ADR-RES ovarian
# [11] = test system: T-47D breast
# [12] = test system: BT-549 breast
# [13] = test system: MDA-MB-435 melanoma
# [14] = test system: SW-620 colon
# [15] = test system: MCF7 breast
# [16] = test system: HCT-116 colon
# [17] = test system: HCC-2998 colon
# [18] = test system: KM12 colon
Structure (SMILES),growth [1],growth [2],growth [3],growth [4],growth [5],growth [6],growth [7],growth [8],growth [9],growth [10],growth [11],growth [12],growth [13],growth [14],growth [15],growth [16],growth [17],growth [18]
CCOC(=O)C#Cc1c(CC(=O)OCC)nnn1[C@H]1O[C@@H](CO)[C@@H]2OC(C)(C)O[C@@H]21,6.89% (active),45%,94.6%,93.9%,88.4%,94.4%,98.3%,9.91% (active),101%,102%,38.2%,87.3%,87.2%,-19% (active),11.5%,65.2%,107%,103%
CNC(=O)c1cc(Oc2ccc3nc(NC(=O)c4cc(C(F)(F)F)cc(C(F)(F)F)c4)sc3c2)ccn1,12.5%,9.36% (active),20.8%,51.6%,15.8%,-2.45% (active),30.9%,12%,32.1%,12.9%,0.372% (active),11.4%,12.1%,40.2%,9.82% (active),12.4%,35.2%,15.5%
CC(=O)c1ccc(Nc2nccc(-c3ccc(Cl)cc3)n2)cc1,58.3%,93.6%,91.7%,91.6%,105%,108%,103%,109%,95%,96.1%,80.2%,100%,104%,92.6%,76.8%,62.9%,114%,94.7%
C#Cc1cccc(Nc2ncnc3ccc(-c4cnc(Cl)c(NS(C)(=O)=O)c4)cc23)c1,-9.92% (active),-31.8% (active),3.78% (active),-15.5% (active),9.21% (active),-25% (active),-55.8% (active),-72.5% (active),-21.4% (active),7.96% (active),-46.8% (active),-35.4% (active),-55.2% (active),2.56% (active),-0.512% (active),-55% (active),-62.5% (active),-54.3% (active)
COc1ccc(-c2nc(SCCC(C)C)nc(N/N=C(/C)c3ccc(N)cc3)c2C#N)cc1,90.2%,93.3%,92.7%,93.7%,101%,89%,79%,99.2%,92.4%,93.6%,85%,96.7%,104%,95.2%,86.1%,94.3%,97.4%,92.1%
C=CCNc1ccc2c3c(cccc13)C(=O)N(CC=C)C2=O,74.8%,95.2%,96.3%,92%,110%,103%,88.7%,107%,91.6%,92.8%,83%,98.4%,109%,108%,34%,86.5%,106%,101%
COc1cc(/C=N/NC(=O)c2ccc3nc(-c4ccc(Cl)cc4)[nH]c3c2)cc(OC)c1OC,45.7%,19.9%,60.5%,172%,102%,87.8%,68.4%,61.6%,48.3%,106%,15.9%,70.7%,64%,78.7%,12.1%,36.2%,80%,61.8%
Cc1ccc(NC(=O)c2ccc(Nc3ncnc4c3cnn4-c3cccc(F)c3)cc2)cc1,92.7%,90.2%,97.6%,99.6%,98.9%,109%,97.9%,106%,96.6%,98.8%,92.6%,99.7%,100%,101%,96.5%,101%,107%,102%
COc1ccc(CNc2c3ccccc3nc3ccccc23)cc1OC,8.57% (active),0.62% (active),23.9%,27.5%,21.4%,41.2%,10.9%,43.7%,37.2%,19.3%,25.8%,42.1%,29.4%,16%,0.674% (active),12.2%,30.1%,31.6%
CCCN1C2CCC1/C(=C\c1ccc(OC)cc1)C(=O)/C2=C/c1ccc(OC)cc1,45.4%,40.7%,72.6%,93.5%,73.5%,79.4%,82.2%,81.8%,92%,77%,45.3%,87.2%,63.5%,90.4%,75.8%,61.9%,91.9%,74.2%
CCOC(=O)CSc1nc2sc3c(c2c(=O)n1-c1ccccc1)CCCCC3,103%,105%,103%,103%,116%,100%,106%,93.5%,103%,108%,94.4%,110%,107%,98.1%,94.5%,97.3%,114%,104%
CN1CCN(Cc2ccc(NC(=O)c3cncc(C#Cc4cnc(N)c5ncccc45)c3)cc2Cl)CC1,-1.93% (active),73.1%,101%,95.1%,104%,109%,110%,116%,80.1%,74.9%,121%,105%,94.2%,2.96% (active),65.6%,14.6%,106%,23%
CCCC1Cc2cc(-n3nc(C)c4c3CC(C)(C)CC4=O)cc(NC3CCC(O)CC3)c2C(=O)N1 (stereo not drawn),29.5%,51%,40.3%,58.8%,62.5%,17.1%,24.7%,52.6%,59.1%,47%,46.9%,68.4%,26.8%,20.4%,36.5%,15.4%,34.2%,15.5%
CC(C)C(=O)Nc1ncc(C(=O)NCCN(Cc2ccccc2)C(=O)c2ccc(S(=O)(=O)Nc3ccccc3)cc2)s1,100%,97.6%,102%,97.7%,112%,110%,105%,106%,87.1%,101%,91.7%,89.2%,98.1%,107%,85.8%,90.9%,106%,105%
NC(=O)[C@@H]1Cc2ccccc2CN1C(=O)c1ccc2c(c1)Cc1ccccc1-2,92.6%,60.1%,75.1%,98.8%,84.9%,108%,90.2%,85.7%,93.8%,62.8%,57.2%,63.1%,77.7%,110%,70.8%,81.1%,98.9%,88.6%
Clc1ccc(C2=Nn3c(nnc3-c3cc(Cl)cc(Cl)c3Cl)SC2)cc1,2.55% (active),42.8%,71.8%,19.3%,74.9%,50.4%,22.7%,8.59% (active),20.9%,5.52% (active),63.2%,31.4%,-15.6% (active),19.1%,7.6% (active),13.7%,-8.03% (active),23.5%
